# Laboratory results: PubChem BioAssay AID1159580 (chemical genetic matrix, 2015)
# “And” between values parts separate entries of the source, which are not always exact repeats. Equal values may be shown once. Out of some 5,500 compounds screened, about 2,000 (36%) were called active. Inconclusive results (about 18%) are left out. The list shows a part of the results. Values without a mark were called inactive. No stated cut-off is given here; in the data, active means normalized growth mostly below about 0.91 (no sharp cut-off); inconclusive means no clear call, values can overlap the other calls; inactive means mostly above about 0.92.
# Assay: chemical genetic growth profiling, strain panel (AID 1159580);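 further: tested at 20 µM; growth read once vehicle control cultures reached saturation at 30 °C; 1 = growth at the plate median or of vehicle wells; lower values mean less growth of the strain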
# Conditions: S. cerevisiae deletion strains, growth OD
compound,measurement,setting,value
CCCCCCc1ccc(O)cc1O,normalized growth,"locus YAL013W, strain DEP1, hits give low values",0.677 (active)
same,normalized growth,"locus YAL021C, strain ccr4, hits give low values",0.955
same,normalized growth,"locus YAL026C, strain drs2, hits give low values",0.747 (active)
same,normalized growth,"locus YAL030W, strain snc1, hits give low values",0.961
same,normalized growth,"locus YBL061C, strain skt5, hits give low values",0.927
same,normalized growth,"locus YBR009C, strain hhf1, hits give low values",0.788 (active)
same,normalized growth,"locus YBR021W, strain FUR4, hits give low values",0.977
same,normalized growth,"locus YBR023C, strain chs3, hits give low values",0.89 (active)
same,normalized growth,"locus YBR171W, strain sec66, hits give low values",0.973
same,normalized growth,"locus YBR229C, strain ROT2, hits give low values",0.967
same,normalized growth,"locus YBR231C, strain swc5, hits give low values",0.865 (active)
same,normalized growth,"locus YBR279W, strain paf1, hits give low values",0.968
same,normalized growth,"locus YCL011C, strain gbp2, hits give low values",0.896 (active)
same,normalized growth,"locus YCL016C, strain dcc1, hits give low values",0.912 (active)
same,normalized growth,"locus YCL029C, strain bik1, hits give low values",0.877 (active)
same,normalized growth,"locus YCL061C, strain MRC1, hits give low values",0.906 (active)
same,normalized growth,"locus YCL069W, strain vba3, hits give low values",0.972
same,normalized growth,"locus YCR088W, strain abp1, hits give low values",0.939
same,normalized growth,"locus YDL005C, strain med2, hits give low values",0.988
same,normalized growth,"locus YDL035C, strain GPR1, hits give low values",0.872
same,normalized growth,"locus YDL040C, strain nat1, hits give low values",0.973
same,normalized growth,"locus YDL074C, strain BRE1, hits give low values",0.786
same,normalized growth,"locus YDL101C, strain DUN1, hits give low values",0.95
same,normalized growth,"locus YDL185W, strain tfp1, hits give low values",0.956
same,normalized growth,"locus YDL192W, strain arf1, hits give low values",0.798 (active)
same,normalized growth,"locus YDR001C, strain nth1, hits give low values",0.975
same,normalized growth,"locus YDR069C, strain doa4, hits give low values",0.939
same,normalized growth,"locus YDR101C, strain arx1, hits give low values",0.84 (active)
same,normalized growth,"locus YDR137W, strain rgp1, hits give low values",0.608 (active)
same,normalized growth,"locus YDR150W, strain NUM1, hits give low values",0.942
same,normalized growth,"locus YDR159W, strain sac3, hits give low values",0.525 (active)
same,normalized growth,"locus YDR162C, strain NBP2, hits give low values",0.884
same,normalized growth,"locus YDR195W, strain ref2",1.12
same,normalized growth,"locus YDR297W, strain sur2, hits give low values",0.948
same,normalized growth,"locus YDR318W, strain mcm21, hits give low values",0.794 (active)
same,normalized growth,"locus YDR334W, strain swr1, hits give low values",0.988
same,normalized growth,"locus YDR335W, strain msn5, hits give low values",0.96
same,normalized growth,"locus YDR388W, hits give low values",0.868 (active)
same,normalized growth,"locus YDR392W, strain spt3, hits give low values",0.283 (active)
same,normalized growth,"locus YDR502C, strain sam2, hits give low values",0.814 (active)
same,normalized growth,"locus YEL003W, strain gim4, hits give low values",0.911 (active)
same,normalized growth,"locus YEL037C, strain rad23, hits give low values",0.976
same,normalized growth,"locus YEL061C, strain CIN8 (second series), hits give low values",0.983
same,normalized growth,"locus YEL061C, strain CIN8, hits give low values",0.943
same,normalized growth,"locus YER015W, strain faa2, hits give low values",0.978
same,normalized growth,"locus YER016W, strain bim1, hits give low values",1.05
same,normalized growth,"locus YER110C, hits give low values",0.987
same,normalized growth,"locus YER111C, strain swi4, hits give low values",0.976
same,normalized growth,"locus YER155C, strain BEM2 (second series), hits give low values",0.642 (active)
same,normalized growth,"locus YER155C, strain BEM2, hits give low values",0.875 (active)
same,normalized growth,"locus YER167W, strain BCK2, hits give low values",0.923
same,normalized growth,"locus YFR010W, strain ubp6, hits give low values",0.971
same,normalized growth,"locus YGL078C, strain dbp3, hits give low values",0.885 (active)
same,normalized growth,"locus YGL086W, strain mad1, hits give low values",0.783 (active)
same,normalized growth,"locus YGL167C, strain pmr1, hits give low values",0.981
same,normalized growth,"locus YGL173C, strain kem1, hits give low values",0.883 (active)
same,normalized growth,"locus YGL227W, strain vid30, hits give low values",0.977
same,normalized growth,"locus YGL240W, strain doc1, hits give low values",0.899
same,normalized growth,"locus YGL248W, strain PDE1, hits give low values",0.868 (active)
same,normalized growth,"locus YGL253W, strain hxk2, hits give low values",0.893 (active)
same,normalized growth,"locus YGR078C, strain PAC10, hits give low values",0.882
same,normalized growth,"locus YGR135W, strain pre9, hits give low values",0.85 (active)
same,normalized growth,"locus YGR252W, strain gcn5, hits give low values",0.752 (active)
same,normalized growth,"locus YHR013C, strain ard1, hits give low values",0.822 (active)
same,normalized growth,"locus YHR027C, strain rpn1, hits give low values",0.966
same,normalized growth,"locus YHR030C, strain SLT2, hits give low values",0.804 (active)
same,normalized growth,"locus YHR079C, strain IRE1 (second series), hits give low values",0.832 (active)
same,normalized growth,"locus YHR079C, strain IRE1, hits give low values",0.862
same,normalized growth,"locus YHR094C, strain hxt1, hits give low values",0.964
same,normalized growth,"locus YHR129C, strain ARP1, hits give low values",0.949
same,normalized growth,"locus YHR142W, strain chs7, hits give low values",0.838 (active)
same,normalized growth,"locus YHR200W, strain rpn10, hits give low values",0.903 (active)
same,normalized growth,"locus YIL066C, strain RNR3, hits give low values",0.967
same,normalized growth,"locus YIL073C, strain SPO22, hits give low values",0.811
same,normalized growth,"locus YIL125W, strain kgd1, hits give low values",0.88 (active)
same,normalized growth,"locus YIR030C, strain dcg1, hits give low values",0.917 (active)
same,normalized growth,"locus YJL092W, strain hpr5, hits give low values",0.943
same,normalized growth,"locus YJL095W, strain BCK1 (second series), hits give low values",0.887 (active)
same,normalized growth,"locus YJL095W, strain BCK1, hits give low values",0.737 (active) and 0.818 (active)
same,normalized growth,"locus YJL115W, strain asf1, hits give low values",0.993
same,normalized growth,"locus YJL129C, strain trk1, hits give low values",0.85 (active)
same,normalized growth,"locus YJL134W, strain LCB3, hits give low values",0.96
same,normalized growth,"locus YJL154C, strain vps35, hits give low values",0.993
same,normalized growth,"locus YJL164C, strain tpk1, hits give low values",0.841 (active)
same,normalized growth,"locus YJL166W, strain qcr8, hits give low values",0.85 (active)
same,normalized growth,"locus YJL168C, strain set2, hits give low values",0.947
same,normalized growth,"locus YJL187C, strain SWE1 (second series), hits give low values",0.931
